The structures appear in SMILES notation. Activity calls are given as the source filed them.

The subject of test [1] is Plasmodium falciparum Sir2 (PF13_0152, Sir2A). As to the kind of experiment: pfSir2 binders on small-molecule microarrays, primary screen, biochemical, small-molecule microarray, 635 nm fluorescence (AID 1098).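 Also: score merges spot fluorescence intensity with its signal-to-noise ratio.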 Conditions: small-molecule microarray binding, fluorescence 635 nm; higher = more signal.
Test [2] is described as follows: small-molecule microarray binders of probe aDKK1, primary screen, biochemical, biotinylated probe, 635/667 nm fluorescence (AID 1099).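 Also: score merges 667nm spot fluorescence with signal to noise across triplicate slides.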 Conditions: higher = more signal.
A short description of test [3]: small-molecule microarray binders of probe aCHRDL2, primary screen, biochemical, biotinylated probe, 635/667 nm fluorescence (AID 1100). The conditions noted are these: higher = more signal.
Test [4] is described as follows: splicing luciferase reporter signal modulators, primary screen, spliceosome inhibition project, cell-based, HEK293, splice +/- reporter (AID 1101).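 Also: HEK293 cells carrying a splicing-competent luciferase reporter gene; test concentration not given here.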 Conditions: luminescence, 24 h, higher = more signal, called active from +8 up or from −8 down.
Test [5] addresses Fibroblast growth factor 10 (Homo sapiens) (UniProt O15520). Nature of the test: FGF10 binders on small-molecule microarrays, primary screen, biochemical, small-molecule microarray, 635 nm fluorescence (AID 1102). The conditions noted are these: FGF10 binding, fluorescence 635 nm, higher = more signal.
Test [6] relates to glycogen synthase kinase-3 (GSK3A per assay name; protocol says GSK3B). As to the kind of experiment: GSK3 binders on small-molecule microarrays, primary screen, biochemical, small-molecule microarray, 635 nm fluorescence, GSK3A (AID 1103). Also: the record names both GSK3A and GSK3B. Conditions: small-molecule microarray binding, fluorescence 635 nm; higher = more signal.
In test [7] the target is Epidermal growth factor receptor (Homo sapiens) (UniProt P00533). As to the kind of experiment: EGFR binders on small-molecule microarrays, primary screen, biochemical, small-molecule microarray, 635 nm fluorescence (AID 1104).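 Also: score merges 667 nm emission intensity with spot signal to noise over triplicate slides.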 The conditions noted are these: EGFR binding, higher = more signal.
Chain of Epidermal growth factor receptor (Homo sapiens) (P00533 whole entry, looked up): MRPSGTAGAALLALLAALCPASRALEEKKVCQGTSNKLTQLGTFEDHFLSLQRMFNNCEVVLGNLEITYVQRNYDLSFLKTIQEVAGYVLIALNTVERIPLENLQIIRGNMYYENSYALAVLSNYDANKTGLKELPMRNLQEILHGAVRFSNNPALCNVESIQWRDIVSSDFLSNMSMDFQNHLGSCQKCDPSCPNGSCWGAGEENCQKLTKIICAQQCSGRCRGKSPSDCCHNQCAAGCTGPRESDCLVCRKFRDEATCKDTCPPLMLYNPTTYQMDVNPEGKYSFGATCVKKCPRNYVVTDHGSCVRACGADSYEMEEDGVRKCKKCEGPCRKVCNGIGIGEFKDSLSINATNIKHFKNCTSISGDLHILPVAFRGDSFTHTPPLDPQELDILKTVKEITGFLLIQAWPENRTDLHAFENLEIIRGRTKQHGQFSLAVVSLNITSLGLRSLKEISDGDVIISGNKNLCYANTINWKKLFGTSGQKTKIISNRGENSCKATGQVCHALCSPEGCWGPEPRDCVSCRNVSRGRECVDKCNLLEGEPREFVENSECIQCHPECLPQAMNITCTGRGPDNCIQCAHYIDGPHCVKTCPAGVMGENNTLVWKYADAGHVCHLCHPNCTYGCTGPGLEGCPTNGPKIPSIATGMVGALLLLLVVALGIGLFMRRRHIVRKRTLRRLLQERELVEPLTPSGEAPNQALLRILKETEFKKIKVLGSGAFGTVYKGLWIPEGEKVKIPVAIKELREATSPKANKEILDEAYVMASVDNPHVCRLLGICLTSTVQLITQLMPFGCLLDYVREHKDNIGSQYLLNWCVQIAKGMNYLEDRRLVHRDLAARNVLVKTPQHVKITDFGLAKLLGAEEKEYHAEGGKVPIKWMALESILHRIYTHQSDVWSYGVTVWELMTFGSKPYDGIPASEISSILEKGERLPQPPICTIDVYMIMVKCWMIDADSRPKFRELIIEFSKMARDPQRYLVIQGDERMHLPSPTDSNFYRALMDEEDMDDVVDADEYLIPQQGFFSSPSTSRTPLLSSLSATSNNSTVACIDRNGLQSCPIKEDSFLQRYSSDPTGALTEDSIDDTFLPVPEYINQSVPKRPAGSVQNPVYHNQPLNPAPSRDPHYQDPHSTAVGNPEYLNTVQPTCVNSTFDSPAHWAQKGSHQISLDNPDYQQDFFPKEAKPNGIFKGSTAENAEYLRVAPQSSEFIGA
Test [8] has as its target Follistatin-related protein 3 (Homo sapiens) (UniProt O95633). As to the kind of experiment: FSTL3 binders on small-molecule microarrays, primary screen, biochemical, small-molecule microarray, 635 nm fluorescence (AID 1105).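 Also: score merges emission near 667 nm and signal to noise per printed spot across three slides.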 Conditions: FSTL3 binding, higher = more signal.
Test [9] concerns the target Dickkopf-related protein 1 (Homo sapiens) (UniProt O94907). Nature of the test: DKK1 binders on small-molecule microarrays, primary screen, biochemical, small-molecule microarray, 635 nm fluorescence scan (AID 1106).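 Also: score merges emission near 667 nm with signal to noise over three replicate slides.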 Conditions: DKK1 binding, higher = more signal.
The subject of test [10] is Inhibin beta A chain (activin A). Nature of the test: INHBA (activin A) binders on microarrays, primary screen, biochemical, small-molecule microarray, 635 nm fluorescence scan (AID 1107).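 Also: mouse activin A protein probed at 4.33 µg/mL on printed slides; score merges bound-protein fluorescence near 667 nm with spot signal-to-noise.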 Conditions: small-molecule microarray binding, higher = more signal.
Test [11] relates to Human papillomavirus type 1a protein E7 (residues 44-93). Nature of the test: HPV1a E7 fragment binders on microarrays, primary screen, biochemical, small-molecule microarray, residues 44-93, 635 nm fluorescence (AID 1108).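 Also: E7 fragment applied at 1 µg/mL in TBST for 1 h at 4 C; score combines spot fluorescence with its signal to noise ratio.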 Conditions: small-molecule microarray binding, fluorescence 635 nm; higher = more signal.
Test [12] can be described thus: modulators of HCV replicon luciferase signal, primary screen, HCV replication inhibitor project, Huh7 cells, luciferase reporter (AID 1109).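 Also: huh7 hepatoma cells harbouring a luciferase neomycin HCV replicon reporter; luciferase luminescence as measure of HCV replicon replication; test concentration not given here.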 The conditions noted are these: 48 h, higher = more signal. Background: A replicon is a self-replicating genome or part of one, used to study replication in cells.
Test [13] concerns the target Left-right determination factor 2 (Homo sapiens) (UniProt O00292). Nature of the test: LEFTY2 binders on small-molecule microarrays, primary screen, biochemical, small-molecule microarray, 635 nm fluorescence scan (AID 1110). Conditions: LEFTY2 binding, higher = more signal.
For test [14], the target named is Calmodulin-1 (Homo sapiens) (UniProt P0DP23). As to the kind of experiment: CALM1 binders on microarrays, EGTA buffer, profiling panel, biochemical, small-molecule microarray, Cy5-labelled CALM1 (AID 1111).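 Also: labelled calmodulin applied in Tris saline Tween buffer holding calcium plus EGTA and DTT.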 Conditions: Cy5-CALM1 binding fluorescence, higher = more signal.
The target is the same in test [15]. Nature of the test: calcium-bound CALM1 binders on microarrays, profiling panel, artefact control for SMM control-protein annotation, biochemical, small-molecule microarray, Cy5-labelled CALM1, plus calcium (AID 1112).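 Also: score merges spot fluorescence with signal to noise from triplicate slides.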 Conditions: Cy5-CALM1 binding fluorescence, higher = more signal.
Test [16] can be described thus: small-molecule microarray binders of probe aWnt5a, primary screen, biochemical, biotinylated probe, 635/667 nm fluorescence (AID 1113).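 Also: score merges 667 nm fluorescence intensity with signal-to-noise per printed feature.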 Conditions: higher = more signal.
Test [17] can be described thus: small-molecule microarray binders of probe aShh, primary screen, biochemical, biotinylated probe, 635/667 nm fluorescence (AID 1114).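 Also: probe is biotin-labelled aShh protein from a stem cell growth factor screen; measures binding of labelled protein to compounds printed on the slide; score merges feature fluorescence at 667 nm with signal-to-noise.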 The conditions noted are these: higher = more signal.
Test [18] in a line: small-molecule microarray binders of probe aNog, primary screen, biochemical, biotinylated probe, 635/667 nm fluorescence (AID 1115).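 Also: probe is biotinylated aNog protein used at 0.15 µg/mL for 1 h at 4 C; z-score combines 667 nm fluorescence of each spot with its signal to noise.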 Conditions: higher = more signal.
In test [19] the target is Torsin-1A-interacting protein 1 (Homo sapiens) (UniProt Q5JTV8). Nature of the test: LAP1 binders from COS7 cell lysate, primary screen, small-molecule microarray, 635/667 nm fluorescence (AID 1116). The conditions noted are these: COS7-hLAP1 lysate binding, 635 nm fluorescence, higher = more signal.
Chain of Torsin-1A-interacting protein 1 (Homo sapiens) (Q5JTV8 whole entry, looked up): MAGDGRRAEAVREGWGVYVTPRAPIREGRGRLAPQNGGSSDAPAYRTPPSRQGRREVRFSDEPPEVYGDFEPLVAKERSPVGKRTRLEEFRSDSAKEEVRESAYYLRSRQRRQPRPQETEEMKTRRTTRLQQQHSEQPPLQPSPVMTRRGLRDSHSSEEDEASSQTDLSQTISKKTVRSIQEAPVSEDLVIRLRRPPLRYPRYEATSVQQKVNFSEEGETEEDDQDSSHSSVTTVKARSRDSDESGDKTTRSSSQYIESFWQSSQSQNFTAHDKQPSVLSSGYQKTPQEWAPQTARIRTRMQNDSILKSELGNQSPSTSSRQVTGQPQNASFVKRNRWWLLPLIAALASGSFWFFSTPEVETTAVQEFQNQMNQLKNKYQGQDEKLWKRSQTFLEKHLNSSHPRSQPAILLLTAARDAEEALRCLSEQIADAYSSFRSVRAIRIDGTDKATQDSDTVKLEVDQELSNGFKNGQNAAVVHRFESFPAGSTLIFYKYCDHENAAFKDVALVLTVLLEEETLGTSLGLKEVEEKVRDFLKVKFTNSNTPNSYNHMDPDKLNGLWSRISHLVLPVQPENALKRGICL
Test [20] addresses Alpha-bungarotoxin (Bungarus multicinctus) (UniProt P60615). Nature of the test: alpha-bungarotoxin binders on microarray, profiling panel, artefact control for SMM control protein annotation, biochemical, small-molecule microarray, Alexa647 label, 635/667 nm fluorescence (AID 1117). The conditions noted are these: alpha-BTX-A647 binding fluorescence, higher = more signal.

Chain of Fibroblast growth factor 10 (Homo sapiens) (O15520 whole entry, looked up): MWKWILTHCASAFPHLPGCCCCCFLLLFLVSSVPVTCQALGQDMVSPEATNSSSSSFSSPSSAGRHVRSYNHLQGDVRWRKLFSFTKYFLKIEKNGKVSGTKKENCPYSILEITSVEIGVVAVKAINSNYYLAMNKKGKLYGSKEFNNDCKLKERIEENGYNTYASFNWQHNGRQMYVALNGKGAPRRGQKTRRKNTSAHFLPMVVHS
Chain of Follistatin-related protein 3 (Homo sapiens) (O95633 whole entry, looked up): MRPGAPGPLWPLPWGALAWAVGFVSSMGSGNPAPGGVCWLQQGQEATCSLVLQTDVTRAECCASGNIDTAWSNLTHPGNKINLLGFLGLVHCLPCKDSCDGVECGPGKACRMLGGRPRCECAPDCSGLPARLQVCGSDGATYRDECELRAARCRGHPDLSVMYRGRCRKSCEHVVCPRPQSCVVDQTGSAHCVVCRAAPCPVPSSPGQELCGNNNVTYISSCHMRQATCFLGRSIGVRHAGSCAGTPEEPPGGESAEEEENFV
Chain of Dickkopf-related protein 1 (Homo sapiens) (O94907 whole entry, looked up): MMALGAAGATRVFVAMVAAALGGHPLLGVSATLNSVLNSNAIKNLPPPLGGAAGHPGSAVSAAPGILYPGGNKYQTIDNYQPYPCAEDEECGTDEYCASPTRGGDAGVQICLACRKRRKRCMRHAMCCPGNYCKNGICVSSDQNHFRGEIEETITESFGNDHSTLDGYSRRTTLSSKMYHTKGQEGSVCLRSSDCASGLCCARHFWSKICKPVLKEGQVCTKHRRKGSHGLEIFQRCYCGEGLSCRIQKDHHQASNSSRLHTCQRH
Chain of Alpha-bungarotoxin (Bungarus multicinctus) (P60615 whole entry, looked up): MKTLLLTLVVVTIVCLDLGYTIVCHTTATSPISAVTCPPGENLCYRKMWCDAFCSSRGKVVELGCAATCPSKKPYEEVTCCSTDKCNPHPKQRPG
Chain of Left-right determination factor 2 (Homo sapiens) (O00292 whole entry, looked up): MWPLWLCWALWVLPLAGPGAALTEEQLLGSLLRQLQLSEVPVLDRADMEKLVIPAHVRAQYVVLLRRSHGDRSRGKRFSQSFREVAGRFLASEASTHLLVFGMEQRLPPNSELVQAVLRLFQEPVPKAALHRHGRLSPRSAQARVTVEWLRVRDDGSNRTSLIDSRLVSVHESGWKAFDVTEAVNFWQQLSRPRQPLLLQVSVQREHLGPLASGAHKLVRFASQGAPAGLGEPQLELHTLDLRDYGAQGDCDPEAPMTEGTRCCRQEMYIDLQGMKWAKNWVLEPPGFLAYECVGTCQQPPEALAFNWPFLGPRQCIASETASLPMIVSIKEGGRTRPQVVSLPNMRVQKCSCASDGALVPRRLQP

For `COc1ccc([Si](C)(C)[C@H]2[C@H](CC(=O)N3CCC[C@H]3CO)O[C@@]3(C(=O)N(Cc4ccc(N5CCCCC5=O)cc4)c4ccccc43)[C@@H]2C)cc1`, the composite z-score in test [1] was 1.17; in test [2] it was -0.28; in [3] it was -0.466; in [5] it was 1.18; in [6], 1.09; in test [7] it was 0.639. Besides, the composite z-score in test [8] came to 1.23; in [9], 0.863; in [10], 0.704; in test [11], 1.4; in [13], 0.721; in [14], 0.441. Also, the composite z-score is -0.393 in test [15]; -0.0239 in test [16]; 0.0639 in test [17]; 1.32 in [18]; 1.15 in test [19]; 1.62 in test [20]. Moreover, the z-score in test [4] is -1.16 (inactive); in test [12], -1.46.
In the case of `COc1cc(C(O)C2C=CC3C(=O)N(c4ccccc4)C(=O)C3N2Nc2ccccc2F)cc(OC)c1OC` (stereo not given), the composite z-score is 1.41 in test [1]; 0.521 in test [2]; 0.55 in test [3]; 1.35 in test [5]; 1.34 in test [6]; -0.117 in [7]. Moreover, the composite z-score was 0.479 in test [8]; -0.0657 in [9]; 0.519 in [10]; 1.48 in test [11]; 0.2 in test [13]; 1.05 in [14]. Further, the composite z-score in [15] was -0.383; in test [16], 0.0357; in test [17], -0.0146; in test [18] it was 1.11; in test [19], 0.512; in test [20], 0.983. For the same compound, the z-score is 0.392 (inactive) in test [4] and -0.892 in test [12].
As for `CC(C)=CCCC(C)=CC(O)C1C=CC2C(=O)NC(=O)C2N1Nc1ccc(Cl)cc1Cl` (stereo not given), the composite z-score in test [1] came to 0.44; in [2], 0.34; in [3], 0.992; in [5] it was 0.499; in [6] it was 0.0742; in [7], 0.542. Also, the composite z-score turned out to be 1.1 in test [8]; 0.153 in test [9]; 1.44 in [10]; 1.36 in [11]; 0.41 in test [13]; 1.69 in test [14]. Moreover, the composite z-score in test [15] is 0.254; in [16], -0.0327; in test [17], 0.14; in [18], 1.5; in [19], 1.17; in test [20], 0.451. Moreover, the z-score is 1.22 (inactive) in test [4] and -0.922 in [12].
Turning to `CCCCN1CC=CC23O[C@@H]4/C=C\CCCOC(=O)C4[C@H]2C(=O)N(C(CO)C(C)C)[C@@H]3C1=O` (stereo not given in full), the composite z-score in test [1] is -0.459; in test [2] it was -0.277; in test [3], -0.179; in test [5] it was -0.138; in [6] it was -0.115; in test [7] it was 0.183. Besides, the composite z-score in [8] was -0.436; in test [9], 0.323; in test [10] it was 1.21; in [11], -0.0052; in test [13] it was 0.272; in [14] it was -0.11. Besides, the composite z-score in [15] was -0.0085; in test [16], -0.0482; in [17] it was 0.0469; in test [18], -0.51; in test [19] it was 0.0974; in test [20], -0.838. Moreover, the values for the z-score in [4] and in [12] were 0.558 (inactive) and -0.134, respectively.
On to `CCCN1C(=O)[C@]2(CCC(=O)OC(C)(C)C)N=C(c3ccc(OCCCO)cc3)O[C@@H]2c2ccccc21`, for which the composite z-score in test [1] is 0.715; in test [2], 0.173; in test [3] it was 1.16; in test [5], 1.31; in test [6] it was 1.21; in test [7], -0.413. Moreover, the composite z-score in test [8] is 0.299; in test [9] it was -0.175; in [10], 1.31; in test [11], 1.17; in [13], -0.399; in test [14], -0.0977. The composite z-score is -0.148 in test [15]; -0.124 in test [16]; 0.0469 in test [17]; 0.175 in test [18]; 3.34 in test [19]; 0.28 in test [20]. Besides, the values for the z-score in test [4] and in test [12] were 0.0554 (inactive) and -2.87, respectively.
